Test results from PubChem BioAssay (NCI).
Compounds without any hit were thinned out: in the full panel of roughly 83,000, 20% have a hit.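 Assay: single dose, 48 h. Readout: percent growth (0 = no net growth; negative = cell death). Active: <10.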 Activity calls are given as the source filed them.

What was measured:
Assay in all cases: NCI-60 one-dose screen, 48 h (100 = growth as untreated, 0 = no growth, -100 = all killed)
Settings in all cases: 10 µM unless noted
SK-MEL-2 melanoma = system: SK-MEL-2 melanoma
EKVX NSCLC = system: EKVX NSCLC
SN12C renal = system: SN12C renal
UO-31 renal = system: UO-31 renal
ACHN renal = system: ACHN renal
CAKI-1 renal = system: CAKI-1 renal
A498 renal = system: A498 renal
CCRF-CEM leukemia = system: CCRF-CEM leukemia
MOLT-4 leukemia = system: MOLT-4 leukemia
TK-10 renal = system: TK-10 renal

Measured: growth

C#Cc1nc(/C=C/C(=O)NO)cs1
inactive: SK-MEL-2 melanoma 81.5% | EKVX NSCLC 85.2% | SN12C renal 91.6% | A498 renal 17.9%
active: UO-31 renal -94% | ACHN renal -81.9% | CAKI-1 renal -94.9% | CCRF-CEM leukemia -45.7% | MOLT-4 leukemia -45.3%

CN1CCN(c2ccc(Nc3nc(NCCCNS(=O)(=O)c4cccc5ccccc45)c4sccc4n3)cc2)CC1
inactive: EKVX NSCLC 36.1%
active: SK-MEL-2 melanoma -81.7% | SN12C renal -3.36% | UO-31 renal -51.1% | ACHN renal -23.8% | CAKI-1 renal -52.7% | A498 renal -70.5% | MOLT-4 leukemia -3.37%

COc1ccc(C(=O)c2c(N)c(C#N)cn2-c2ccc(Cl)cc2Cl)cc1
inactive: SK-MEL-2 melanoma 97% | EKVX NSCLC 93.6% | SN12C renal 100% | UO-31 renal 84.5% | ACHN renal 98.1% | CAKI-1 renal 91.7% | A498 renal 109% | CCRF-CEM leukemia 101% | MOLT-4 leukemia 90.7%

C[C@H]1OCC2(CCN(c3cnc(C(=O)Nc4cc(F)cc5cccnc45)cn3)CC2)[C@H]1N
inactive: SK-MEL-2 melanoma 101% | EKVX NSCLC 77.2% | SN12C renal 46.5% | UO-31 renal 38.9% | ACHN renal 33.7% | CAKI-1 renal 40.9% | A498 renal 65.2% | CCRF-CEM leukemia 15.6% | MOLT-4 leukemia 16.8%

COc1ccc2[nH]cc(-c3nc(N)nnc3-c3cn(C)c4ccc(Br)cc34)c2c1
inactive: EKVX NSCLC 38.1% | SN12C renal 42.6% | UO-31 renal 40.7% | ACHN renal 40.5% | CAKI-1 renal 29.1% | MOLT-4 leukemia 10.7%
active: SK-MEL-2 melanoma 9.85% | A498 renal -1.71% | CCRF-CEM leukemia 2.97%

O=C1Nc2ccccc2/C1=C/c1ccc(OCC(=O)c2ccccc2)cc1
inactive: SK-MEL-2 melanoma 113% | EKVX NSCLC 100% | SN12C renal 93.9% | UO-31 renal 69.5% | ACHN renal 96.6% | CAKI-1 renal 86.9% | A498 renal 104% | CCRF-CEM leukemia 98.1% | MOLT-4 leukemia 97.8%

CCN(CC)CCOc1ccc(C(=C(C)Cc2ccc(OC)cc2)c2ccc(OCCN(CC)CC)cc2)cc1
inactive: SK-MEL-2 melanoma 116% | EKVX NSCLC 84% | SN12C renal 86.1% | UO-31 renal 68.3% | ACHN renal 46.7% | CAKI-1 renal 69.8% | A498 renal 85.7%
active: CCRF-CEM leukemia 3.83% | MOLT-4 leukemia 3.61%

Cc1cc(NS(=O)(=O)c2ccc(NC(=O)CSc3nc4ccccc4c(=O)n3-c3ccccc3)cc2)no1
inactive: SK-MEL-2 melanoma 109% | EKVX NSCLC 96.8% | SN12C renal 101% | UO-31 renal 85.9% | ACHN renal 98.1% | CAKI-1 renal 94.9% | A498 renal 99.6% | CCRF-CEM leukemia 96.8% | MOLT-4 leukemia 107%

C=C(C)[C@@H]1CC[C@]2(C(=O)N3CCN(C)CC3)CC[C@]3(C)[C@H](CC[C@@H]4[C@@]5(C)CC[C@H](OP(=O)(OCC)OCC)C(C)(C)[C@@H]5CC[C@]43C)[C@@H]12
inactive: SK-MEL-2 melanoma 106% | EKVX NSCLC 72.8% | SN12C renal 84.7% | UO-31 renal 60.8% | ACHN renal 83.6% | CAKI-1 renal 61.2% | A498 renal 96.4% | CCRF-CEM leukemia 35.4% | MOLT-4 leukemia 36.3%

C/C(=C(/C)C1CC1CCNC1CCC(NC(=O)OC(C)(C)C)CC1)c1ccccc1 (centres undefined)
inactive: EKVX NSCLC 73.7% | SN12C renal 76.2% | UO-31 renal 63.8% | TK-10 renal 108% | ACHN renal 87.1% | CAKI-1 renal 53.6% | A498 renal 78% | CCRF-CEM leukemia 54% | MOLT-4 leukemia 61.9%

CCCCSC1=C(Cl)CN(c2ccccc2)C1=O
inactive: EKVX NSCLC 97.8% | SN12C renal 94.6% | UO-31 renal 92.2% | TK-10 renal 134% | ACHN renal 106% | CAKI-1 renal 94% | A498 renal 108% | CCRF-CEM leukemia 117% | MOLT-4 leukemia 105%

COc1ccc(C2CC(c3cccc(OCCCCOc4cccc(C5=NN(C(C)=O)C(c6ccc(OC)cc6)C5)c4)c3)=NN2C(C)=O)cc1 (centres undefined)
inactive: EKVX NSCLC 46.3% | SN12C renal 79.9% | UO-31 renal 54.7% | TK-10 renal 78.9% | ACHN renal 67.2% | CAKI-1 renal 54.1% | A498 renal 75.8% | CCRF-CEM leukemia 63.8%

CS(=O)(=O)c1ccc(/C(=N/N=C(N)N)c2ccc(F)cc2)cc1
inactive: EKVX NSCLC 85.3% | SN12C renal 106% | UO-31 renal 92.7% | TK-10 renal 92% | ACHN renal 98% | CAKI-1 renal 51.4% | A498 renal 88.8% | CCRF-CEM leukemia 74.9% | MOLT-4 leukemia 103%

O=C1/C(=C/c2cc(F)cc(F)c2)Cc2cc3c(cc21)OCO3
inactive: EKVX NSCLC 73.5% | SN12C renal 45.7% | UO-31 renal 41.3% | TK-10 renal 99.4% | ACHN renal 43.9% | CAKI-1 renal 29.1% | A498 renal 20.2% | CCRF-CEM leukemia 56.1% | MOLT-4 leukemia 43.3%
